# The supplement of paper PMC11732987, “Enantioselective OTUD7B fragment discovery through chemoproteomics screening and high-throughput optimisation” (Communications Chemistry, 2025)
# A number with no mark means an inactive call.
# What was measured:
# Experiment in all cases: log2 ratio of Biotin-Ahx-Ub-VS probe labelling (fragment/DMSO); higher = less target engagement (more negative = stronger competition), active = hit call of the paper (q ≤ 0.05, log2 ratio ≤ -1)
# Conditions in all cases: compound concentration: 200 uM; treatment time: 3 h
# [1] = target: T1, USP19 (UniProt O94966)
# T1 sequence (whole entry): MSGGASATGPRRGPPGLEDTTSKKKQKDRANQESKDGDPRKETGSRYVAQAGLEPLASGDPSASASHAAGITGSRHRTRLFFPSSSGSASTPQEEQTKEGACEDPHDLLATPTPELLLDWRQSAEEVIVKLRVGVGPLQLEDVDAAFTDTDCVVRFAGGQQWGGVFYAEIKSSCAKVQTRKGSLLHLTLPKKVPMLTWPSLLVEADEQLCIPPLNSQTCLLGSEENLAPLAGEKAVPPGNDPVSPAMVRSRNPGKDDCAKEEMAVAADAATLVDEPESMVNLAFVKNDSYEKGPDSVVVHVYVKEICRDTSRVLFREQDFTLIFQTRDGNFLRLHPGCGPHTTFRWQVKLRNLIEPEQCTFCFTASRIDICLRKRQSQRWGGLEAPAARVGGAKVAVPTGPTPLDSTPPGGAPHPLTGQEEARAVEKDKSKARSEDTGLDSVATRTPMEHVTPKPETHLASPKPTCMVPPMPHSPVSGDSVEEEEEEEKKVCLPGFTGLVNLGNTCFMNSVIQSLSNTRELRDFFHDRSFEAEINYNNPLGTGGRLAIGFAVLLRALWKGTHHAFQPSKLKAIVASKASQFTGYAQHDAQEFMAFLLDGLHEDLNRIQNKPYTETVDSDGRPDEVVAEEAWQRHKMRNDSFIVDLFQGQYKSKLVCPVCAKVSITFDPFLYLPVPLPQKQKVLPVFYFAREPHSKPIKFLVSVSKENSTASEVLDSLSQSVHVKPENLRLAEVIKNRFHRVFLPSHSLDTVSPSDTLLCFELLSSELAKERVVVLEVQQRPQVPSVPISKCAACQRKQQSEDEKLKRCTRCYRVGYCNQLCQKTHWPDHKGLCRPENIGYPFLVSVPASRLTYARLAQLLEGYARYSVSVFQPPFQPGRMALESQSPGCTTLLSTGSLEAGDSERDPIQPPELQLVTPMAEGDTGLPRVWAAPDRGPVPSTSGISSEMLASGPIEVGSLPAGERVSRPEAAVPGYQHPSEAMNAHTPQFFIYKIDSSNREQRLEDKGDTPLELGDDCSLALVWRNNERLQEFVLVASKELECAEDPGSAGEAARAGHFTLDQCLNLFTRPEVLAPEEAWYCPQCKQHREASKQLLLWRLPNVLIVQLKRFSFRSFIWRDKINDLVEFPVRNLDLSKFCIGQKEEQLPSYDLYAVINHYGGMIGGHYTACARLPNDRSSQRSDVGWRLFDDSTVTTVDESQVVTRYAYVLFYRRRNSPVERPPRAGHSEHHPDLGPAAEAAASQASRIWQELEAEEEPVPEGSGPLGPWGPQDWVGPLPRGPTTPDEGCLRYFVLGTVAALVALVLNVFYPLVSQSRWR
# How it was run: (§1)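 The table lists average log2 ratios of fragment over vehicle, from an unpaired t-test on global-median-normalised Spectronaut label-free quantities. Proteins with ≥2 unique peptides were used. Samples were HEK293T lysate (495 µg) treated in triplicate with fragment at 200 µM or vehicle for 3 h, then with Biotin-Ahx-Ub-VS (0.5 µM final) for 1 h, with labelled DUBs NeutrAvidin-enriched and run by diaPASEF LC-MS/MS.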
# [2] = target: T2, USP22 (UniProt Q9UPT9)
# T2 sequence (whole entry): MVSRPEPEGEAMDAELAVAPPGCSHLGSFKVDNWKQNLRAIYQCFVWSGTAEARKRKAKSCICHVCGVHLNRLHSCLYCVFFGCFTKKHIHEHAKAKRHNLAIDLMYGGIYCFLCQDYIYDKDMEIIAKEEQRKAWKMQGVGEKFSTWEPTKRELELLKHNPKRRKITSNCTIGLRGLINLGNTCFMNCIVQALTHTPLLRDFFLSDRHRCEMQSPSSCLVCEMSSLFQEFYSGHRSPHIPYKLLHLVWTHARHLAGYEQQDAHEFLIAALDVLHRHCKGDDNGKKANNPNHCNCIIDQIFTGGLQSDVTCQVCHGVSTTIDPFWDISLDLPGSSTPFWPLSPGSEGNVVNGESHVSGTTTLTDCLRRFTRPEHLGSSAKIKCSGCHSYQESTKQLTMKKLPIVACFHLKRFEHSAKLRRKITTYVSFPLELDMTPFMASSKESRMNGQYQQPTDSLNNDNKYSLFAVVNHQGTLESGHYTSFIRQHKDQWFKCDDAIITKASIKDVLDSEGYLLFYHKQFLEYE
# How it was run: as §1
# [3] = target: USP24 (UniProt Q9UPU5)
# Sequence of USP24 (Q9UPU5 whole entry): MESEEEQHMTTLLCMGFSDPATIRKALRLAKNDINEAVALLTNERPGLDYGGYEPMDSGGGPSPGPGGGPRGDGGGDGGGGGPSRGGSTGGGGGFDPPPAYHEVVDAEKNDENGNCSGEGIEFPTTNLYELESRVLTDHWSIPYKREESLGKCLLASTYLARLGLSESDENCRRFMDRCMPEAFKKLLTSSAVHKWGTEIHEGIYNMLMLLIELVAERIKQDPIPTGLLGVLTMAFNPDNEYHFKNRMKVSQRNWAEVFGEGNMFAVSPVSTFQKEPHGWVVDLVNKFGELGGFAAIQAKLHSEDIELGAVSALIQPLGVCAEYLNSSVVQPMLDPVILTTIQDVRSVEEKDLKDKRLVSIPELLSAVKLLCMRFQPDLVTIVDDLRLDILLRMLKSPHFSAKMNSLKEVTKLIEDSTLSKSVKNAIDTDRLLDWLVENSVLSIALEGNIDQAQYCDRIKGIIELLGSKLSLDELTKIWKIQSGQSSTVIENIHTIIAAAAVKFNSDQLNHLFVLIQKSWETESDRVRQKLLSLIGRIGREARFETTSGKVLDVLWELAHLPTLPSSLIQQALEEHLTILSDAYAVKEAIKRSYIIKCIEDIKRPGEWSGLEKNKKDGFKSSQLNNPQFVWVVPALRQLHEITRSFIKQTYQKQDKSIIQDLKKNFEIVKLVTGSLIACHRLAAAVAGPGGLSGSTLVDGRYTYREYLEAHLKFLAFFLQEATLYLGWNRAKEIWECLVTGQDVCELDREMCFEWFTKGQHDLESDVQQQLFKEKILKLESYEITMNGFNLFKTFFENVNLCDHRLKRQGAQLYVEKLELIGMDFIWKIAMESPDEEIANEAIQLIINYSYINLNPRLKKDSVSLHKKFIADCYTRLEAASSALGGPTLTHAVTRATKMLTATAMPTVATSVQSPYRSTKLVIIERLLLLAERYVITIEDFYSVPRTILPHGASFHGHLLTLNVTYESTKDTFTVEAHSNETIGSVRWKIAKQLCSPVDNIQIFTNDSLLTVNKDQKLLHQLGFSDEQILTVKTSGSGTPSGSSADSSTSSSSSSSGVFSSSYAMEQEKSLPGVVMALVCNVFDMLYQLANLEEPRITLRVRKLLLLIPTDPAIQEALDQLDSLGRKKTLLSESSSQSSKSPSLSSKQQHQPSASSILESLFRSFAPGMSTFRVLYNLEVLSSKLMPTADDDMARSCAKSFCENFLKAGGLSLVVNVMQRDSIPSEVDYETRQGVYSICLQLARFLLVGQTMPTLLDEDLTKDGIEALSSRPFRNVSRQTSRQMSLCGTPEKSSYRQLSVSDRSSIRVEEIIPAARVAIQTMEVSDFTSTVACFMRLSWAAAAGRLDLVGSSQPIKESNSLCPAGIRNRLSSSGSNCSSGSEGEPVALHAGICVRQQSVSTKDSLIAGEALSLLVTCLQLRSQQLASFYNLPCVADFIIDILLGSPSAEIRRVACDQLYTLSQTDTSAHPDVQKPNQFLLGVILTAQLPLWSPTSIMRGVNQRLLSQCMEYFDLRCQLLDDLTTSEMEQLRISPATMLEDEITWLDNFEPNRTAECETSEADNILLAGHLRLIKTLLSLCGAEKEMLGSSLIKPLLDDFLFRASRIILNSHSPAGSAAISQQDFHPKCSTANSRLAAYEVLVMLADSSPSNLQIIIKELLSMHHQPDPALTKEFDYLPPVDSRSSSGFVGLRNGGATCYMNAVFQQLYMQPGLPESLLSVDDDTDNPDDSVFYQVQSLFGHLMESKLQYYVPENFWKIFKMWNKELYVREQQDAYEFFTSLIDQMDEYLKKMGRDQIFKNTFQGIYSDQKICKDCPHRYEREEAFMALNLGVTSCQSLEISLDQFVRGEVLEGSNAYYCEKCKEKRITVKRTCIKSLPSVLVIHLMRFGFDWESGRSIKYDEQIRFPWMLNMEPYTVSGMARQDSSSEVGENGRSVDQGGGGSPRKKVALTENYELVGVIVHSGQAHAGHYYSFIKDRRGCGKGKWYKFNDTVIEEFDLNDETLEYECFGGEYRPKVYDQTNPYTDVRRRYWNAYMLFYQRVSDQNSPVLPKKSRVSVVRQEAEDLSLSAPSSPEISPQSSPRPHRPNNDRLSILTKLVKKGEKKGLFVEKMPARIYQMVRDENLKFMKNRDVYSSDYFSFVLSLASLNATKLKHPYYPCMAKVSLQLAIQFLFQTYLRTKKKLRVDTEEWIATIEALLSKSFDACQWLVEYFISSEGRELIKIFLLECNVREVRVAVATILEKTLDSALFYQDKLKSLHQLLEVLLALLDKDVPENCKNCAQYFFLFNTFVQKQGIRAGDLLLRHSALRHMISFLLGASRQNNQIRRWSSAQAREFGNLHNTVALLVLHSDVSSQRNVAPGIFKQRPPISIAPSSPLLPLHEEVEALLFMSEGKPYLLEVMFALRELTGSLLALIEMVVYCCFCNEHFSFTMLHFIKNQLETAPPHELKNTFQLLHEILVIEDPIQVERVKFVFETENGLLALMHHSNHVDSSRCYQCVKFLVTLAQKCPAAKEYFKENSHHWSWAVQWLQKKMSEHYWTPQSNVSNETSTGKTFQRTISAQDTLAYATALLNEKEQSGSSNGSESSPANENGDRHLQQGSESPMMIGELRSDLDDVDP
# How it was run: as §1
# [4] = target: T3, USP25 (UniProt Q9UHP3)
# T3 sequence (whole entry): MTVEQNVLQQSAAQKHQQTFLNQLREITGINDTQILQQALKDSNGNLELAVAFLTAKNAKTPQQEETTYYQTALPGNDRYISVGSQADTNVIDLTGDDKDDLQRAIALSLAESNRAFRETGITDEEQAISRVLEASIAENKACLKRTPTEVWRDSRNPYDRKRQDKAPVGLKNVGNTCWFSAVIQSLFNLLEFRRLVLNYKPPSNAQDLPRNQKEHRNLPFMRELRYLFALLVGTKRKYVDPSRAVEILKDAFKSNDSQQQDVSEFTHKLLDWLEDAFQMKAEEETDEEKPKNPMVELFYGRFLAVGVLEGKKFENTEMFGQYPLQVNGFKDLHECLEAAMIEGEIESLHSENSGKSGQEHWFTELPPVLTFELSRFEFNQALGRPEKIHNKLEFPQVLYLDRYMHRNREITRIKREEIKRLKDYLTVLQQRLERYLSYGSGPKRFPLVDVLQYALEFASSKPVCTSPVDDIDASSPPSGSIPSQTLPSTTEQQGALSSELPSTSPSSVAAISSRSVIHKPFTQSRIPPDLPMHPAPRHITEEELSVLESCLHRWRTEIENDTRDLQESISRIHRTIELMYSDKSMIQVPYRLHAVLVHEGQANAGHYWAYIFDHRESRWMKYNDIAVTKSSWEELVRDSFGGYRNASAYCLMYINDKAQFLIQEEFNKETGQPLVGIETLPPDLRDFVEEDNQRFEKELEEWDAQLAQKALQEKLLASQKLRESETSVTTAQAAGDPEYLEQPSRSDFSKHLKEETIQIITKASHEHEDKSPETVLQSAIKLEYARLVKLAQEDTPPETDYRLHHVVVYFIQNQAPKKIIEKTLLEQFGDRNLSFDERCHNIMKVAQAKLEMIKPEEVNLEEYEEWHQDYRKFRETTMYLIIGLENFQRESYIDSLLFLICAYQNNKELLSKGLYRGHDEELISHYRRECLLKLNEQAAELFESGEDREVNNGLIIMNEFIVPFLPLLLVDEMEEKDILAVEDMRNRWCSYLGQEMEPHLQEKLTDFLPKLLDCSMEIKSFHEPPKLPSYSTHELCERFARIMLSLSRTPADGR
# How it was run: as §1
# [5] = target: T4, USP28 (UniProt Q96RU2)
# T4 sequence (whole entry): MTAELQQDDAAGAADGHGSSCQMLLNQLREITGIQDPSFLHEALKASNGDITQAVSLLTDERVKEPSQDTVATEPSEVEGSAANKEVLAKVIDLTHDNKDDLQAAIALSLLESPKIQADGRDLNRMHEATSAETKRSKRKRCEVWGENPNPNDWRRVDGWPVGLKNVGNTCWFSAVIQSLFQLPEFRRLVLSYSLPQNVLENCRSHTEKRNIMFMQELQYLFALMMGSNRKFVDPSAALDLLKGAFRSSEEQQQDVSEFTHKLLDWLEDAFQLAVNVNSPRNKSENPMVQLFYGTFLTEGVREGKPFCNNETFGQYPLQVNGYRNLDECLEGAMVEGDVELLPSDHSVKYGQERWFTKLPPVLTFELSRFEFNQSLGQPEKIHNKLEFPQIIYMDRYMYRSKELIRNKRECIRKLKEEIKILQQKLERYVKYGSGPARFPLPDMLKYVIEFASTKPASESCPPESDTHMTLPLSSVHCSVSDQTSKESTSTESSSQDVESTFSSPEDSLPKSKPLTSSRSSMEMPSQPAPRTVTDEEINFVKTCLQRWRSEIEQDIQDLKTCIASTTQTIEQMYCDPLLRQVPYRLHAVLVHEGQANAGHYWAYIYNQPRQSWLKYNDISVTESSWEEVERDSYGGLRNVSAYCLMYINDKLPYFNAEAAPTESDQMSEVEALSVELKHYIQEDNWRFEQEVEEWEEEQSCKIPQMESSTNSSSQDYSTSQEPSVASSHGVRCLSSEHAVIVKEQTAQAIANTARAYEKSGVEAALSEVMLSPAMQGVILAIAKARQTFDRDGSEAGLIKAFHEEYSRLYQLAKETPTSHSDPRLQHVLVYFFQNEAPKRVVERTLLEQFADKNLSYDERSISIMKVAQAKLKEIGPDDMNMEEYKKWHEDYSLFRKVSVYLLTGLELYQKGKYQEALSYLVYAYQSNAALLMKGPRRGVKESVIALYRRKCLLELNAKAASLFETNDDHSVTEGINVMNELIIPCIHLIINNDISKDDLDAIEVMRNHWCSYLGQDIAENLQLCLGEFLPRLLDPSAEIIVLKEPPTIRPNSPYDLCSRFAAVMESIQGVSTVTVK
# How it was run: as §1
structure (smiles),measurement,setting,value
Cc1c(C#N)c(NC(=O)CCl)n(Cc2ccco2)c1C,log2 ratio of Biotin-Ahx-Ub-VS probe labelling,[1],-0.239
same,log2 ratio of Biotin-Ahx-Ub-VS probe labelling,[2],-0.178
same,log2 ratio of Biotin-Ahx-Ub-VS probe labelling,[3],-0.837
same,log2 ratio of Biotin-Ahx-Ub-VS probe labelling,[4],-1.24 (active)
same,log2 ratio of Biotin-Ahx-Ub-VS probe labelling,[5],-1.76 (active)
